Reference: paper PMC4336329 (PLoS ONE, 2015)
About 14,000 (4.5%) of roughly 310,000 compounds showed an effect of 50% or more. Effects have a minus sign here. Many of the other results were omitted from the sample, so strong results are more common in it than they were.

molecular target: human ether-à-go-go-related gene (hERG) potassium channel (human, UniProt Q12809); assay: primary screen, population patch clamp on CHO cells stably expressing hERG; higher = less effect of the substance
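Note: peak tail current of the secondary pulse compared with the same well before compound.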

human ether-à-go-go-related gene (hERG) potassium channel, sequence (Q12809 whole entry, looked up): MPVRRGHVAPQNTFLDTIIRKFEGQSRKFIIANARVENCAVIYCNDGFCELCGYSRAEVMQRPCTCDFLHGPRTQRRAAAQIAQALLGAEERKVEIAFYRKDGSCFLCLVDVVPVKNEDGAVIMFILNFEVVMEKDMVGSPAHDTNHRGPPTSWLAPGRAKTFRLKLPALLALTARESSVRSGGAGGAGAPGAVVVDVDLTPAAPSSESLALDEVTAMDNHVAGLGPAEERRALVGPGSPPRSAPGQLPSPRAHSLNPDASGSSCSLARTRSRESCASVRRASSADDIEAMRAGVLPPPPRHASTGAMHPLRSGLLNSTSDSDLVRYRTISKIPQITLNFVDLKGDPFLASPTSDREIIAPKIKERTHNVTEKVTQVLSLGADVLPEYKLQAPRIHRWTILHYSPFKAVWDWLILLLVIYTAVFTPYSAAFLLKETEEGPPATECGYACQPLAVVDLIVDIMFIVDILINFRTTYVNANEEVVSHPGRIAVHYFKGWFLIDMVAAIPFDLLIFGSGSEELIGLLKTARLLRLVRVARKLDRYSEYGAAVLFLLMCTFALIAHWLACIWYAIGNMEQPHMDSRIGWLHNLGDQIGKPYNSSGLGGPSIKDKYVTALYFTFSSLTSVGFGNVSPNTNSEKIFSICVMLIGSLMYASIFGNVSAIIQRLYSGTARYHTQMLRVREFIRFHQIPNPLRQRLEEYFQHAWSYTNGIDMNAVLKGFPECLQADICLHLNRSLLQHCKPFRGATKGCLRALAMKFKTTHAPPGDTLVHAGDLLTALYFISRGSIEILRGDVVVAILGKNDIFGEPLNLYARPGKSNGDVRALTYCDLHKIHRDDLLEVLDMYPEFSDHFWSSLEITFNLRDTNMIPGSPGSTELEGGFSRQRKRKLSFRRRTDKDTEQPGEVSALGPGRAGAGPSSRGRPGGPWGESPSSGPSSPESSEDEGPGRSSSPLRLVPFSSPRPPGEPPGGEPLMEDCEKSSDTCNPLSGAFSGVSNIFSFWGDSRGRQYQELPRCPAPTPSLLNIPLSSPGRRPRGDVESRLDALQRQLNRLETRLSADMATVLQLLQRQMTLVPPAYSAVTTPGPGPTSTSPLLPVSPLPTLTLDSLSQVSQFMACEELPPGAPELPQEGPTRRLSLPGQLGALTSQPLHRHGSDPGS

Row | Compound | hERG current change (%, negative = inhibition) at 10uM [%]
1 | COc1ccc(OC)c(NC(=O)CS(=O)(=O)Cc2nc(-c3ccccc3C)oc2C)c1 | 7.66
2 | CCCCCOc1ccc(CSC(=N)N)cc1[N+](=O)[O-].Cl | -56.7
3 | O=C(Nc1ccccc1)NC1CCN(Cc2ccccc2)CC1 | -39.4
4 | Cc1ccc(N2CC(C(=O)Nc3ccccc3C(=O)NC3CCCCC3)CC2=O)cc1 (stereo not shown) | -5.81
5 | COc1ccc(CCN(Cc2cccs2)S(=O)(=O)c2ccc(S(=O)(=O)N(C)C3CCCCC3)cc2)cc1OC | 2.56
6 | COC(=O)c1cc(S(=O)(=O)NC2CCCCC2)cn1C | 10.5
7 | CC(C)n1c2ccccc2c2cc([N+](=O)[O-])ccc21 | 16.1
8 | COc1cccc(NC(=O)c2cc([N+](=O)[O-])ccc2NC(=O)CNCC2CCCO2)c1 (stereo not shown) | -16.4
9 | Cc1ccc(-c2cnc(SCC(=O)N3CCCc4ccccc43)n2C)cc1 | -50.8
10 | COc1ccc(NC(=O)CNC(=O)Cn2ccc3ccccc3c2=O)c(OC)c1 | 15
11 | COc1ccc(C(=O)N2CCC(C(=O)Nc3ccc4c(c3)OCO4)CC2)cc1 | -79.9
12 | O=C1CN(C(=O)COC(=O)Cc2ccsc2)c2ccccc2N1 | -4.05
13 | COc1cccc(CNCC(O)COc2ccc(C(=O)c3ccccc3)cc2)c1 (stereo not shown) | -34.7
14 | CCCCn1c(-c2csc3ccccc23)n[nH]c1=S | 12.8
15 | CCn1cc(C(=O)Nc2ccc(C)cc2[N+](=O)[O-])c(C)n1 | 5.23
16 | COc1cc(C)nc(N2CCCC(C(=O)Nc3cc(Cl)ccc3OC)C2)n1 (stereo not shown) | 9.96
17 | Cl.N=c1sccn1CC(=O)Nc1ccc(Cl)cc1[N+](=O)[O-] | -21
18 | CCOC(=O)C1CCN(c2c(NCCCN3CCCCC3)c(=O)c2=O)CC1 | 6.88
19 | CC[C@]12CCCN3CCc4c(n(c5ccccc45)[C@@](O)(C(=O)OC)C1)[C@@H]32 | -80.9
20 | CCOc1ccc(CN2CCN(Cc3cccn3-c3cccnc3)CC2CCO)cc1 (stereo not shown) | -84.1
21 | CC(C)c1ccc(/C=N\NC(=O)c2ccc(Cn3cccn3)o2)cc1 | -42
22 | COc1ccc(CNC(=O)CN(c2cccc(OC)c2)S(C)(=O)=O)cc1 | 2.47
23 | CC(=O)CCc1ccc(OCC(O)CNC2CCCc3ccccc32)cc1.O=C(O)C(=O)O (stereo not shown) | -49
24 | O=C(NC1CCN(Cc2ccccc2)CC1)C1CCN(S(=O)(=O)c2cccc3nsnc23)CC1 | -23.7
25 | O=C(COC(=O)[C@@H]1CCCN1S(=O)(=O)c1ccccc1F)Nc1ccc(OC(F)F)cc1 | -61.7
26 | COc1ccccc1N(Cc1ccccc1)S(=O)(=O)c1cccc(C(=O)Nc2ccccn2)c1 | 10.5

Row | Compound | hERG current change (%, negative = inhibition) at 10uM [%]
27 | CCOc1ccc(CNC(=O)c2ccc(Sc3ccc(C)cc3)c(NC(C)=O)c2)cc1OC | -21.5
28 | COc1ccc(-c2cc(C)no2)cc1S(=O)(=O)N1CCN(c2ccc([N+](=O)[O-])cc2)CC1 | -76.2
29 | Cn1c(C(=O)N[C@@H](Cc2ccccc2)C(=O)NCCC(=O)O)cc2cc(Cl)ccc21 | 0.651
30 | CCOc1cc(C(=O)OCC(=O)Nc2ccc(SC(F)F)cc2)cc(OCC)c1OCC | 4.57
31 | O=[N+]([O-])c1ccc(Cc2ccccn2)c([N+](=O)[O-])c1 | -50.2
32 | Cc1ccc(S(=O)(=O)NC(C)C(c2cccs2)N2CCN(C)CC2)cc1 (stereo not shown) | -18
33 | O=C(NCCCN1CCCC1)c1cc(Sc2ccc(F)cc2)nc2ccccc12 | -74.1
34 | Cc1cc(-c2ccccc2)nc(N(C)NC(=O)c2ccc(Cl)cc2)c1S(C)(=O)=O | 0.236
35 | COc1ccc(-n2c(Cc3cccn3C)nnc2SCC(=O)Nc2cccc(OC)c2)cc1 | -23.4
36 | CCC(C)c1ccc(NC(=O)CC(C)=O)cc1 (stereo not shown) | 4.93
37 | CCN1CCN(c2cc3c(nn2)Oc2ccccc2N3C)CC1 | -41.1
38 | COc1ccc(OC)c(-c2c(=O)n(OCc3ccccc3Br)c3ccccc3[n+]2[O-])c1 | 11.5
39 | CCOC(=O)CNC(=O)c1cn(CC(C)C)c(=O)c2cc(OC)c(OC)cc12 | -24
40 | Cc1noc(C)c1S(=O)(=O)Nc1ccc(C(=O)N2CCN(c3cccc(Cl)c3)CC2)cc1 | -4.16
41 | CCCC(=O)Nc1nnc(Cc2ccccc2)s1 | -0.72
42 | O=C(Nc1nc(-c2ccc(F)cc2)cs1)c1cccc(N2C(=O)CCC2=O)c1 | 9.67
43 | O=C(/C=C\Nc1cccc(F)c1)c1cccs1 | 11.7
44 | CN(C)CCn1c(=O)n(Cc2ccco2)c(=O)c2c3c(sc21)CCCCC3 | -50.4
45 | Nc1nc(SCC(=O)Nc2ccc(Oc3ccccc3)cc2)n[nH]1 | -4.09
46 | CC(C)Cn1c(N)c(C(=O)CSc2ncccn2)c(=O)n(C)c1=O | 6.81
47 | CCOC(=O)c1c(NC(=O)CN2C(=O)NC3(CCCCCC3)C2=O)sc(C)c1-c1ccc(C)cc1 | 4.24
48 | O=C(Cn1c(-c2cscn2)nc2ccccc21)Nc1ccc(Cl)cc1 | -7.59
49 | CCCN1CNC(=S)N(CC2CCCO2)C1 (stereo not shown) | 5.19
50 | COc1ccc(NC(=O)COc2ccc(CNCCCN3CCOCC3)cc2OC)cc1.Cl | 0.185
51 | Cc1ccc(/C=N/NC(=O)CN2CCN(S(=O)(=O)c3ccc(Br)cc3)CC2)s1 | -58.9
52 | CCN(CC)CCCNC(=O)c1sc2nc(-c3ccc(F)cc3)cn2c1C | -71.1
